According to PubChem BioAssay (NCATS):
Inconclusive results are not listed. Activity calls are given as the source filed them. Calls follow the shape of the dose curve; as a rule, active = well fitted curve in the direction sought with a large enough effect; inconclusive = small, poorly fitted or top-dose-only effect, or another doubt; inactive = no such curve, though single readings can be large; an effect the other way counts as inactive or inconclusive.

Tests used:
[1] = system: HaCat; assay: Cytotoxic Profiling of Annotated Libraries Using Quantitative High-Throughput Screening (AID 1296008); settings: Five cell lines viability, CellTiter-Glo ATP luminescence, 48-72 h; max response: stronger effect = lower value; also: nearly all actives have a fitted effect of over 60% in size; also: potency is read from the fitted curve at half-maximal effect; as to max response: % is scaled to controls: 0 for no effect and ±100 for the full control effect
Outline: (§1)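 Compounds were pin-transferred onto cells and incubated 48 or 72 hr at 37 degree Celsius, 95% humidity. CellTiter-Glo was added, plates sat 10 min at room temperature, then ATP-coupled luminescence was imaged as the viability read-out.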

[2] = system: KB-3-1; assay: as above; settings: Five cell lines viability, CellTiter-Glo ATP luminescence, 48-72 h; max response: stronger effect = lower value
Outline: as §1

[3] = system: NIH3T3; assay: as above; settings: Five cell lines viability, CellTiter-Glo ATP luminescence, 48-72 h; max response: stronger effect = lower value
Outline: as §1

[4] = system: C33A; assay: Primary qHTS to identify gynecologic anti-cancer compounds using libraries of approved drugs and bioactive compounds (AID 1345084); settings: Gynecologic cancer cell panel viability, ATPlite luminescence, 48 h; series mostly up to 57.5 µM; also: nearly all actives have a fitted effect of over 55% in size; also: potency is read from the fitted curve at half-maximal effect
Outline: (§2)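 Measured: luminescence after ATPlite addition (15 min, RT). Exposure: 48 h, 37 C, 5% CO2.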

[5] = system: CAOV3; assay: as above; settings: Gynecologic cancer cell panel viability, ATPlite luminescence, 48 h; series mostly up to 57.5 µM
Outline: as §2

[6] = system: CASKI; assay: as above; settings: Gynecologic cancer cell panel viability, ATPlite luminescence, 48 h; series mostly up to 57.5 µM
Outline: as §2

[7] = system: Es-2; assay: as above; settings: Gynecologic cancer cell panel viability, ATPlite luminescence, 48 h; series mostly up to 57.5 µM
Outline: as §2

[8] = system: HeLa; assay: as above; settings: Gynecologic cancer cell panel viability, ATPlite luminescence, 48 h; series mostly up to 57.5 µM
Outline: as §2

[9] = system: Hek293T; assay: as above; settings: Gynecologic cancer cell panel viability, ATPlite luminescence, 48 h, control line for the selectivity index; series mostly up to 57.5 µM
Outline: as §2

[10] = system: JEG-3; assay: as above; settings: Gynecologic cancer cell panel viability, ATPlite luminescence, 48 h; series mostly up to 57.5 µM
Outline: as §2

[11] = system: OV90; assay: as above; settings: Gynecologic cancer cell panel viability, ATPlite luminescence, 48 h; series mostly up to 57.5 µM
Outline: as §2

[12] = system: SKOV3; assay: as above; settings: Gynecologic cancer cell panel viability, ATPlite luminescence, 48 h; series mostly up to 57.5 µM
Outline: as §2

[13] = system: NIH3T3; assay: qHTS assay to identify novel small-molecules to repurpose for Merkel cell carcinoma treatment (AID 1296009); settings: MCC and control cell lines, CellTiter-Glo viability, 72 h; series mostly up to 44.8 µM; also: nearly all actives have a fitted effect of over 60% in size
Outline: (§3)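 qHTS format: cells treated with library compounds in DMSO across 8 (NPC) or 11 (MIPE) concentrations. Readout after 72 hr at 37 degree celsius was CellTiter-Glo luminescence.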

[14] = system: PA-1; assay: Primary qHTS to identify gynecologic anti-cancer compounds using libraries of approved drugs and bioactive compounds (AID 1345084); settings: Gynecologic cancer cell panel viability, ATPlite luminescence, 48 h; series mostly up to 57.5 µM; also: nearly all actives have a fitted effect of over 55% in size; also: potency is read from the fitted curve at half-maximal effect
Outline: as §2

[15] = system: HACAT; assay: qHTS assay to identify novel small-molecules to repurpose for Merkel cell carcinoma treatment (AID 1296009); settings: MCC and control cell lines, CellTiter-Glo viability, 72 h; at 44.8 µM (top of the series) unless noted; also: nearly all actives have a fitted effect of over 60% in size
Outline: as §3

CCNc1nc(Nc2cc(F)c(C(=O)N3CCOCC3)cc2OC)ncc1C(F)(F)F
inactive: max response [1] 1.43% | max response [2] -21.3% | max response [3] -2.73% | Potency [4] | Potency [5] | Potency [6] | Potency [7] | Potency [8] | Potency [9] | Potency [10] | Potency [11] | Potency [12]

COc1cc2ncnc(Nc3cccc(I)c3)c2cc1OC
inactive: outcome [3] | Potency [13] | Potency [4] | Potency [6] | Potency [7] | Potency [9] | Potency [10] | Potency [11] | Potency [14]
active: Potency [1] 4.61 µM | Potency [2] 9.2 µM

Cc1ccc(-c2cn3c4c(sc3n2)CCCC4)cc1
inactive: outcome [1] | max response [2] -4.88% | max response [3] -12.5% | outcome [15]
active: Potency [5] 10 µM | Potency [6] 17.8 µM | Potency [7] 11.2 µM | Potency [8] 12.6 µM | Potency [9] 12.6 µM | Potency [12] 15.8 µM

C/C=C(\C)C(=O)O[C@H]1C[C@](C)(O)[C@H]2CC=C(C)[C@H]2[C@@H]2OC(=O)[C@H](C)[C@H]21
inactive: max response [1] 2.74% | max response [2] -0.753% | max response [3] 0.0048% | Potency [4] | Potency [5] | Potency [6] | Potency [7] | Potency [8] | Potency [9] | Potency [10] | Potency [11] | Potency [14] | Potency [12]

C=CC(=O)N1CCCN(c2cc(NCCC(=O)O)nc(-c3ccccn3)n2)CC1
inactive: outcome [1] | max response [2] -3.55% | max response [3] -29.3% | outcome [15] | Potency [4] | Potency [5] | Potency [6] | Potency [8] | Potency [9] | Potency [10] | Potency [14]

C=C1C(=O)OC2CC3(C)C(O)C(=O)C=C(C)C3CC12 (stereo unspecified)
inactive: max response [1] 0.297% | outcome [2] | max response [3] -22.8% | Potency [4] | Potency [5] | Potency [6] | Potency [7] | Potency [8] | Potency [9] | Potency [10] | Potency [11] | Potency [14] | Potency [12]

O=S(=O)(Nc1ccccc1N1CCCCC1)c1ccc(Cl)s1
inactive: max response [1] -19.5% | max response [2] -15.2% | max response [3] -6.22% | Potency [4] | Potency [5] | Potency [6] | Potency [7] | Potency [8] | Potency [9] | Potency [10] | Potency [14] | Potency [12]

NS(=O)(=O)Nc1ncnc(OCCOc2ncc(Br)cn2)c1-c1ccc(Br)cc1
inactive: max response [1] -23.8% | max response [2] 6.63% | max response [3] -5.35% | Potency [4] | Potency [5] | Potency [6] | Potency [7] | Potency [8] | Potency [9] | Potency [10] | Potency [11] | Potency [14]

COc1cc(C(=O)NCC2(N(C)C)CCCC2)cc(OC)c1OCc1ccccc1
inactive: max response [1] 3.73% | max response [2] 3.26% | max response [3] -9.79% | Potency [4] | Potency [5] | Potency [6] | Potency [7] | Potency [8] | Potency [9] | Potency [10] | Potency [11] | Potency [14] | Potency [12]

NC(=O)c1nc(Nc2ccccc2)sc1NC(=O)C1CCCCC1
inactive: max response [1] -27.5% | outcome [2] | max response [3] -18.8% | Potency [4] | Potency [5] | Potency [6] | Potency [7] | Potency [8] | Potency [9] | Potency [10] | Potency [11] | Potency [14]

CC1=C(c2ccc(NC(=O)c3c(F)cccc3F)cc2)CN(c2nccs2)CC1
inactive: max response [1] -2.64% | outcome [2] | max response [3] -1.55% | Potency [4] | Potency [5] | Potency [6] | Potency [7] | Potency [8] | Potency [9] | Potency [14] | Potency [12]

C=C1C(=O)O[C@@H]2[C@H]1CCC(C)=C(CCC(=O)O)[C@@]2(C)O
inactive: max response [1] 2.79% | outcome [2] | max response [3] -62.1% | Potency [4] | Potency [5] | Potency [6] | Potency [7] | Potency [8] | Potency [9] | Potency [10] | Potency [11] | Potency [14] | Potency [12]

C=C1/C(=C/C=C2\CCC[C@@]3(C)C2CCC3[C@H](C)/C=C/[C@@H](O)C2CC2)C[C@@H](O)C[C@@H]1O (stereo partly specified)
inactive: max response [1] -20.3% | max response [2] -9.38% | max response [3] -32.1% | Potency [4] | Potency [5] | Potency [6] | Potency [7] | Potency [8] | Potency [9] | Potency [10] | Potency [11] | Potency [14] | Potency [12]

C=CC(C)(C)C12CC3C(=O)N4C(CC5(C(C)(C)C=C)c6ccccc6NC45)C(=O)N3C1Nc1ccccc12 (stereo unspecified)
active: Potency [1] 11.2 µM
inactive: max response [2] 3.74% | max response [3] 1.64% | Potency [4] | Potency [5] | Potency [6] | Potency [7] | Potency [8] | Potency [9] | Potency [11] | Potency [14] | Potency [12]

COc1c(C(O)CC(C)C)ccc2c1C(=O)OCc1cc(C)cc(O)c1O2 (stereo unspecified)
inactive: max response [1] 0.403% | max response [2] -22.7% | max response [3] -2.04% | Potency [4] | Potency [5] | Potency [6] | Potency [7] | Potency [8] | Potency [9] | Potency [10] | Potency [11] | Potency [14] | Potency [12]
